From ChEMBL document CHEMBL3433997, “St. Jude Leishmania screening dataset” (2016)

target: Solute carrier family 2, facilitated glucose transporter member 1 (Homo sapiens) (UniProt P11166); assay: ST_JUDE_LEISH: Cytotoxicity at 2uM final concentration against transgenic Leishmania Mexicana promastigotes LmGLUT1 that are glucose transport deficient and complemented with the human glucose transporter GLUT1. Activity is measured by DNA content using SYBR green in vitro; type: functional
Sequence (P11166 whole entry): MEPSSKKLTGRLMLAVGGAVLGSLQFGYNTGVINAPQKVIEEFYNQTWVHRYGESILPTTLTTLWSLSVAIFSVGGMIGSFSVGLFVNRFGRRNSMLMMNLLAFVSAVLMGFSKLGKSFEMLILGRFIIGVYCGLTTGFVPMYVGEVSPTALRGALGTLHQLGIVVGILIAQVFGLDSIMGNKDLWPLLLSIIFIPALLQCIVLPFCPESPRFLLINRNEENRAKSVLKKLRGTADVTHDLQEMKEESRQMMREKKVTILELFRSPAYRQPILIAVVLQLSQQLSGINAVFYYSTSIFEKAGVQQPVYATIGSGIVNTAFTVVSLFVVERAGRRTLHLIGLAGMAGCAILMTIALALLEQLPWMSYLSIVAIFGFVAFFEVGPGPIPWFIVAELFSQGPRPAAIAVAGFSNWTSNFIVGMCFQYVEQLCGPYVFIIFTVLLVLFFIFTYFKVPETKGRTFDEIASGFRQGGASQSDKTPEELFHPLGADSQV

Structure (SMILES) | inhibition [%]
O=C(Nc1cccc(F)c1)c1ccc(C(=O)NC2CCN(CC3CCCCC3)C2)cc1 (stereo not given) | 11.1
Cc1ccccc1C1CCN(C2CCC(NC(=O)/C=C/c3cccc(C(F)(F)F)c3)CC2)CC1 (stereo not given) | 1.86
COc1cc(CCNCC(O)c2ccc([N+](=O)[O-])c(OCc3ccccc3)c2)cc(OC)c1OC (stereo not given) | -0.46
CCC(C)NC(=O)CN1CN(c2ccccc2)C2(CCN(C(=O)c3ccc(C(C)(C)C)cc3)CC2)C1=O (stereo not given) | 3.34
Cc1ccccc1C1CCN(C2CCC(NC(=O)/C=C/c3cc(F)ccc3F)CC2)CC1 (stereo not given) | 1.51
C=CCn1c(Sc2ccc(C#N)c([N+](=O)[O-])c2)nnc1-c1cccc(Cl)c1 | -1.46
Cc1nc(-c2nc(N3CCC(O)CC3)ncc2-c2ccsc2)sc1C | -1.86
NC1CCN(Cc2cccc(-c3ccc(-c4nc5ccccc5[nH]4)s3)c2)C1 (stereo not given) | 3.94
CC(CCON1C(N)=NC(N)=NC1(C)C)c1ccc(Cl)cc1 (stereo not given) | 21.4
COc1ccc(-c2cncc3ccc(C(=O)NCCCn4ccnc4)nc23)cc1 | 7.45
O=C1CSc2ccc(CNC3CCN(CCc4c(Cl)cnc5ccc(F)cc45)CC3)nc2N1 | 0.93
Cc1sc2nc(CSc3ccccc3)nc(N3CCN(CC(=O)N4CCCC4)CC3)c2c1C | 5.03
CCCC(C)Nc1nc(C)cc(N[C@@H](CC(C)C)C(=O)NCCOc2ccccc2)n1 (stereo not given in full) | 21.4
CCOc1ccccc1C(=O)N1CCc2cc3nccc(N4CCN5CCC[C@H]5C4)c3cc21 | -0.64
O=C(/C=C/c1ccc(Cl)c(Cl)c1)NCCCCCN1CCC(NC(=O)Nc2ccc([N+](=O)[O-])cc2)CC1 | -0.34
